# Inconclusive results are not listed. A call without a number means that no potency is given here. Unmarked numbers belong to inactive results. Activity calls are given as the source filed them. Unless noted, calls follow the shape of the dose curve; as a rule, active = well fitted curve in the direction sought with a large enough effect in the repeat runs; inconclusive = weak or mixed curves; inactive = no such curve, though single readings can be large; an effect the other way counts as inactive or inconclusive.
# Experiments:
# [1] = qHTS assay to identify small molecule agonists of the peroxisome proliferator-activated receptor delta (PPARd) signaling pathway - cell viability counter screen (AID 743211); also: nearly all actives have a fitted effect of over 55% in size
# In short: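 PPARd-bla HEK293H cells (3000/well) were pre-incubated 5 h at 37 C, then exposed to compound for 17 h at 37 C. After 2 h with LiveBLAzer substrate, CellTiter-Glo was added to the same wells; luminescence read after 30 min at room temperature.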
# [2] = qHTS assay to identify small molecule antagonists of the peroxisome proliferator-activated receptor delta (PPARd) signaling pathway - cell viability counter screen (AID 743213); also: nearly all actives have a fitted effect of over 50% in size
# In short: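 Luminescence from CellTiter-Glo, added after the bla read and incubated 30 min at room temperature, gives viability of HEK293H PPARd-bla cells exposed to compounds for 17 h at 37 C with 300 nM L165041.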
# [3] = qHTS assay to identify small molecule antagonists of the farnesoid-X-receptor (FXR) signaling pathway - cell viability counter screen (AID 743221; active = well fitted cell-killing curve with a large enough effect in the repeat runs, not every such curve was filed as active; also: nearly all actives have a fitted effect of over 50% in size)
# In short: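 GeneBLAzer FXR-UAS-bla HEK 293T cells, compound plus chenodeoxycholic acid (50 uM final), 16 h at 37 C. CellTiter-Glo added to the same wells after the beta-lactamase read; luminescence read after 30 min at room temperature as viability.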
# [4] = qHTS assay to identify small molecule agonists of the vitamin D receptor (VDR) signaling pathway - cell viability counter screen (AID 743224); also: nearly all actives have a fitted effect of over 50% in size; also: potency is read from the fitted curve at half-maximal effect; as to activity change, negative = cytotoxicity: series mostly up to about 63 µM
# In short: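 Cells: VDR-bla, 2,000/well, settled 4 h. Treatment: compounds in DMSO, 16 h, 37C/5% CO2. Readout: CellTiter-Glo luminescence after 30 min RT.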
# [5] = qHTS assay to identify small molecule antagonists of the vitamin D receptor (VDR) signaling pathway - cell viability counter screen (AID 743225); also: nearly all actives have a fitted effect of over 50% in size
# In short: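 VDR-UAS-bla HEK 293T cells were plated and incubated 4 h at 37C, then dosed with compound plus 3 nM (final) 1-alpha,25-dihydroxyvitamin D3 for 16 h. After the 2 h beta-lactamase read, viability in the same wells was read as CellTiter-Glo luminescence after 30 min at room temperature.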
# [6] = qHTS assay to identify small molecule agonists of the NFkB signaling pathway - cell viability counter screen (AID 1159515; calls by dose curve; also: nearly all actives have a fitted effect of over 55% in size; also: potency is read from the fitted curve at half-maximal effect; as to activity, negative = cytotoxic: series mostly up to about 61 µM)
# In short: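 Cells are seeded (2,000 NFkB-bla ME-180 per well), rested overnight, and dosed with DMSO-dissolved compounds for 5 hr at 37 C. Viability is then read by CellTiter-Glo luminescence after 30 min at room temperature.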
# [7] = qHTS assay to identify small molecule agonists of the endoplasmic reticulum stress response signaling pathway - cell viability counter screen (AID 1159517; calls by dose curve; also: nearly all actives have a fitted effect of over 50% in size; also: potency is read from the fitted curve at half-maximal effect;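 as to activity change, negative = cytotoxicity: HeLa cells carrying an ER stress response element beta-lactamase reporter; series mostly up to about 61 µM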)
# In short: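 Steps: seed 1,500 ESRE-bla HeLa cells per well; incubate overnight at 37 C, 5% CO2; add compounds in DMSO for 5 hr; run FRET substrate 2 hr RT; add CellTiter-Glo, wait 30 min, read luminescence.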
# [8] = target: Nuclear receptor ROR-gamma (Homo sapiens) (UniProt P51449); assay: qHTS assay to identify small molecule antagonists of the retinoid-related orphan receptor gamma (ROR-gamma) signaling pathway (AID 1159521)
# In short: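 Tet-on ROR-gamma CHO cells with ROR response element-luciferase reporter; compounds added 2 hr before 1 uM doxycycline induction, then 16 hr at 37 C. Antagonism scored as decreased ONE-Glo luminescence.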
# [9] = qHTS assay to identify small molecule agonists of the AP-1 signaling pathway - cell viability counter screen (AID 1159525; calls by dose curve; also: nearly all actives have a fitted effect of over 55% in size; also: potency is read from the fitted curve at half-maximal effect)
# In short: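 Same-well cytotoxicity counter screen of the Tox21 10K library in ME-180 cells. The readout is ATP-dependent luminescence after 5 h compound treatment. Data are normalised to DMSO and tetra n-octyl ammonium bromide controls.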
# [10] = qHTS assay to identify small molecule agonists of the AP-1 signaling pathway (AID 1159526; calls by dose curve)
# [11] = target: Retinoic acid receptor RXR-alpha (Homo sapiens) (UniProt P19793); assay: qHTS assay to identify small molecule agonists of the RXR signaling pathway (AID 1159527; calls by dose curve; also: nearly all actives have a fitted effect of over 35% in size)
# In short: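 GeneBLAzer RXR-alpha-UAS-bla HEK 293T cells in 2% charcoal-stripped FBS medium were exposed to compounds for 16 hr at 37 C in agonist mode. Beta-lactamase reporter read as 460/530 nm FRET ratio after 2 hr substrate loading.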
# [12] = target: Peroxisome proliferator-activated receptor delta (Homo sapiens) (UniProt Q03181); assay: qHTS assay to identify small molecule antagonists of the peroxisome proliferator-activated receptor delta (PPARd) signaling pathway (AID 743215; active = well fitted inhibition curve with a large enough effect in the signal ratio in the repeat runs, not every such curve was filed as active; the % refers to the signal ratio;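 also: cells stimulated with agonist L165041 at 300 nM final during compound exposure; series mostly up to about 62 µM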)
# In short: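 Cells: HEK293H with a UAS-driven beta-lactamase reporter responsive to PPARd. Compounds were co-added with L165041 (300 nM, final) and incubated 17 h at 37 C before a 2 h room-temperature FRET substrate step and fluorescence reading.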
# [13] = qHTS assay to identify small molecule agonists of the farnesoid-X-receptor (FXR) signaling pathway - cell viability counter screen (AID 743218); also: nearly all actives have a fitted effect of over 45% in size; also: potency is read from the fitted curve at half-maximal effect
# In short: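 Cells were seeded, left 5 h at 37 C and 5% CO2, then dosed with compound in DMSO for 16 h. After the beta-lactamase FRET read, CellTiter-Glo was added and luminescence measured 30 min later.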
# [14] = target: Vitamin D3 receptor (Homo sapiens) (UniProt P11473); assay: qHTS assay to identify small molecule agonists of the vitamin D receptor (VDR) signaling pathway (AID 743222; calls by dose curve)
# In short: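 Cells carrying a VDR-driven beta-lactamase reporter are seeded at 2,000 per well and rested 4 h. Compounds in DMSO are added for 16 h at 37C, and FRET substrate fluorescence is measured after 2 h at room temperature.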
# [15] = target: Vitamin D3 receptor (Homo sapiens) (UniProt P11473); assay: qHTS assay to identify small molecule antagonists of the vitamin D receptor (VDR) signaling pathway (AID 743223; active = well fitted inhibition curve with a large enough effect in the signal ratio in the repeat runs, not every such curve was filed as active; the % refers to the signal ratio)
# In short: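 VDR-bla cells were treated with compound plus 3 nM final 1alpha,25-dihydroxyvitamin D3 for 16 h at 37C. Beta-lactamase reporter read by B/G FRET substrate fluorescence after 2 h at room temperature. qHTS format.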
# [16] = qHTS assay to identify small molecule antagonists of the retinoid-related orphan receptor gamma (ROR-gamma) signaling pathway - cell viability counter screen (AID 1159520); also: nearly all actives have a fitted effect of over 50% in size; also: potency is read from the fitted curve at half-maximal effect
# In short: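 Tet-on ROR gamma CHO cells were given compounds for 2 hr, then doxycycline hyclate at 1 uM final, and incubated 16 hr at 37 C. Viability was measured as ATP content by CellTiter-Glo luminescence.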
# [17] = target: Peroxisome proliferator-activated receptor delta (Homo sapiens) (UniProt Q03181); assay: qHTS assay to identify small molecule agonists of the peroxisome proliferator-activated receptor delta (PPARd) signaling pathway (AID 743212; calls by dose curve)
# In short: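 Read-out: beta-lactamase FRET fluorescence after 2 h room-temperature incubation with LiveBLAzer B/G substrate. Cells were HEK293H carrying a UAS-bla reporter for PPARd, treated at 37 C with DMSO-dissolved compounds.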
# [18] = target: Bile acid receptor (Homo sapiens) (UniProt Q96RI1); assay: qHTS assay to identify small molecule agonists of the farnesoid-X-receptor (FXR) signaling pathway (AID 743220; active = well fitted activation curve with a large enough effect in the signal ratio in the repeat runs, not every such curve was filed as active; the % refers to the signal ratio)
# In short: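 FXR-UAS-bla HEK 293T cells carrying a UAS-driven beta-lactamase reporter were plated for 5 h at 37C/5% CO2, then exposed to DMSO-dissolved Tox21 10K compounds for 16 h at 37C. A LiveBLAzer B/G FRET substrate was loaded for 2 h at room temperature before fluorescence reading.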
# [19] = target: Bile acid receptor (Homo sapiens) (UniProt Q96RI1); assay: qHTS assay to identify small molecule antagonists of the farnesoid-X-receptor (FXR) signaling pathway (AID 743217; active = well fitted inhibition curve with a large enough effect in the signal ratio in the repeat runs, not every such curve was filed as active; the % refers to the signal ratio)
# In short: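 Cells carrying a UAS-driven beta-lactamase reporter (GeneBLAzer FXR-UAS-bla HEK 293T) were plated and rested 5 h at 37 °C. Compounds in DMSO were added alongside chenodeoxycholic acid agonist at 50 uM final and left 16 h at 37 °C before FRET substrate readout.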
# Retinoic acid receptor RXR-alpha (Homo sapiens), sequence (P19793 whole entry, looked up): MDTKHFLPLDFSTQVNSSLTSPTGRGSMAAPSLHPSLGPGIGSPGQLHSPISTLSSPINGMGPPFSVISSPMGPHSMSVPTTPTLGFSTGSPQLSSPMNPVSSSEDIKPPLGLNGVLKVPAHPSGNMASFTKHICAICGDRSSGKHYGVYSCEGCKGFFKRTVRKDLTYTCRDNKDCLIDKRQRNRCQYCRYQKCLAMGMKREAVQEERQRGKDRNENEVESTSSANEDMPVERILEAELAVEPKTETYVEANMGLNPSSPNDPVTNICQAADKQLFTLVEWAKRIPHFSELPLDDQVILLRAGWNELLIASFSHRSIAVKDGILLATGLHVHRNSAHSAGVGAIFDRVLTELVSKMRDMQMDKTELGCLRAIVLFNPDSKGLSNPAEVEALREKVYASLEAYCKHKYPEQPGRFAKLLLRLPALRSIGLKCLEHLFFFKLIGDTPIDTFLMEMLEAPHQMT
# Vitamin D3 receptor (Homo sapiens), sequence (P11473 whole entry, looked up): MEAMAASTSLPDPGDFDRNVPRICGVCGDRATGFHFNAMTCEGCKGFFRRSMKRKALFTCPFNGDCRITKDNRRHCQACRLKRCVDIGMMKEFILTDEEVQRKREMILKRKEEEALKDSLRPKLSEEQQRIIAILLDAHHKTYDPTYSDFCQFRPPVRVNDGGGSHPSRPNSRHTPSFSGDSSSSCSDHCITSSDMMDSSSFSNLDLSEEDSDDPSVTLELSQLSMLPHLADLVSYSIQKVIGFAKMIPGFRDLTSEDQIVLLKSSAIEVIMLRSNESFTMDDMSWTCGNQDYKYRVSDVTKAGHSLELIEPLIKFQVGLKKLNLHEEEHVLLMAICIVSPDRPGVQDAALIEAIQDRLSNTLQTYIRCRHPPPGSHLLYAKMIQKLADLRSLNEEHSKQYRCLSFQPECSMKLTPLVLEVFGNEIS
# Bile acid receptor (Homo sapiens), sequence (Q96RI1 whole entry, looked up): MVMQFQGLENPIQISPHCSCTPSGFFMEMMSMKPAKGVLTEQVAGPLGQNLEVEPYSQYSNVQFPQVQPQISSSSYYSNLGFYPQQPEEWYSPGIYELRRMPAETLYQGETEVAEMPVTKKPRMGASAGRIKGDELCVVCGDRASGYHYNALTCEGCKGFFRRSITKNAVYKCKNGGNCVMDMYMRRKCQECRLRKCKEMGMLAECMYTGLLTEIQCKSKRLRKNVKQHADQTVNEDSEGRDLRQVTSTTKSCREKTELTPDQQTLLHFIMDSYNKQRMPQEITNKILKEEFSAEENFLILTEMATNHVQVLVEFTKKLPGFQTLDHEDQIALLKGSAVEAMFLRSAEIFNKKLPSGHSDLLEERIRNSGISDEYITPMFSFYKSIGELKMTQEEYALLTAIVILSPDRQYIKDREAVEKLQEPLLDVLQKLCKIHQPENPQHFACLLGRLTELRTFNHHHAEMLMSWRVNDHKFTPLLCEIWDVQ
# Peroxisome proliferator-activated receptor delta (Homo sapiens), sequence (Q03181 whole entry, looked up): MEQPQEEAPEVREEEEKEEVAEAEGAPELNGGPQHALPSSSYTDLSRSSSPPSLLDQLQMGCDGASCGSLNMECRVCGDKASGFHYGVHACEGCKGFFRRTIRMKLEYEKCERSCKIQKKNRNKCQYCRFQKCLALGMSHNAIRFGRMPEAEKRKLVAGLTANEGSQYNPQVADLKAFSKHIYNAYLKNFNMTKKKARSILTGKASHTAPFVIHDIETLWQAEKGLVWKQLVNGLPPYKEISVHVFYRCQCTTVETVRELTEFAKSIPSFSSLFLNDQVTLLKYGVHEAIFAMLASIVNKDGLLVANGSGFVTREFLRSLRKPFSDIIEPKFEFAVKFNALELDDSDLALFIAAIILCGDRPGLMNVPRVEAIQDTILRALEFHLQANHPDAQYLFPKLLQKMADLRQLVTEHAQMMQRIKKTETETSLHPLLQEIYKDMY
smiles,measurement,setting,value
NC[C@H]1O[C@H](O[C@H]2[C@H](O[C@@H]3O[C@H](CO)[C@@H](O)[C@H]3O)C(O)[C@H](N)C[C@@H]2N)[C@H](N)[C@@H](O)[C@@H]1O (stereo partly drawn),"activity change, negative = cytotoxicity",[1],8.47% [at 13.2 µM]
same,"viability change, negative = cytotoxic",[2],-6.55% [at 13.7 µM]
same,"activity change, negative = cytotoxicity",[3],8.66% [at 13.2 µM]
same,"activity change, negative = cytotoxicity",[4],-1.26% [at 13.2 µM]
same,"viability change, negative = cytotoxic",[5],-0.622% [at 6.95 µM]
same,"activity, negative = cytotoxic",[6],0.788% [at 6.95 µM]
same,"activity change, negative = cytotoxicity",[7],-1.85% [at 6.95 µM]
same,"activity change, negative = inhibition",[8],9.94% [at 8.39 µM]
same,"viability change, negative = cytotoxic",[9],9.44% [at 6.97 µM]
same,activation,[10],-3.58% [at 6.97 µM]
same,activation,[11],5.85% [at 6.98 µM]
CC(C)(c1cc(Br)c(OCC(Br)CBr)c(Br)c1)c1cc(Br)c(OCC(Br)CBr)c(Br)c1 (stereo not drawn),Potency,[1],inactive
same,Potency,[2],inactive
same,Potency,[12],inactive
same,Potency,[13],inactive
same,Potency,[3],inactive
same,Potency,[14],inactive
same,Potency,[15],inactive
same,Potency,[4],inactive
same,Potency,[5],inactive
same,Potency,[6],inactive
same,Potency,[16],inactive
same,Potency,[8],inactive
same,Potency,[9],inactive
same,Potency,[10],inactive
same,Potency,[11],inactive
CNc1ccc([N+](=O)[O-])cc1,Potency,[2],inactive
same,Potency,[13],27.6 µM (active)
same,Potency,[3],inactive
same,Potency,[4],inactive
same,Potency,[5],inactive
same,Potency,[6],inactive
same,Potency,[7],inactive
same,Potency,[9],inactive
same,Potency,[10],inactive
same,Potency,[11],inactive
O=C(O)Cc1ccc2c(c1)C(=O)c1ccccc1CO2,Potency,[1],inactive
same,Potency,[17],inactive
same,Potency,[12],inactive
same,Potency,[13],inactive
same,Potency,[3],inactive
same,Potency,[15],inactive
same,Potency,[4],inactive
same,Potency,[5],inactive
same,Potency,[6],inactive
same,Potency,[7],inactive
same,Potency,[16],inactive
same,Potency,[9],inactive
same,Potency,[10],inactive
CCCCCC(C)OC(=O)COc1ccc(Cl)c2cccnc12 (stereo not drawn),Potency,[18],inactive
same,Potency,[3],inactive
same,Potency,[14],inactive
same,Potency,[15],inactive
same,Potency,[5],inactive
same,Potency,[6],inactive
same,Potency,[7],inactive
same,Potency,[8],inactive
same,Potency,[9],34.7 µM (active)
CCCCC(CC)CN1CN(CC(CC)CCCC)CC(C)(N)C1 (stereo not drawn),Potency,[1],inactive
same,Potency,[12],inactive
same,Potency,[19],inactive
same,Potency,[13],inactive
same,Potency,[18],inactive
same,Potency,[3],inactive
same,Potency,[15],inactive
same,Potency,[4],29.8 µM (active)
same,Potency,[5],inactive
same,Potency,[6],26.8 µM (active)
same,Potency,[7],21.3 µM (active)
same,Potency,[16],26.6 µM (active)
same,Potency,[8],inactive
same,Potency,[9],inactive
same,Potency,[10],inactive
O=C1OC2(c3ccc(O)cc3Oc3cc(O)ccc32)c2ccc(N=C=S)cc21,Potency,[1],inactive
same,Potency,[2],inactive
same,Potency,[12],inactive
same,Potency,[13],inactive
same,Potency,[18],inactive
same,Potency,[3],inactive
same,Potency,[4],inactive
same,Potency,[5],inactive
same,Potency,[6],inactive
same,Potency,[7],inactive
same,Potency,[16],inactive
same,Potency,[9],inactive
same,Potency,[10],inactive
CCCCC(CC)COC(=O)CCCCC(=O)OCc1ccccc1 (stereo not drawn),Potency,[1],inactive
same,Potency,[17],inactive
same,Potency,[2],inactive
same,Potency,[12],inactive
same,Potency,[19],inactive
same,Potency,[13],inactive
same,Potency,[3],inactive
same,Potency,[14],inactive
same,Potency,[15],inactive
same,Potency,[4],inactive
same,Potency,[5],inactive
same,Potency,[6],inactive
same,Potency,[7],inactive
same,Potency,[16],inactive
same,Potency,[9],inactive
same,Potency,[10],inactive
same,Potency,[11],inactive

# Reference: PubChem BioAssay (Tox21)
